This is an account of results in PubChem BioAssay (NCI).

Values joined by “and” are separate entries in the source; they are usually repeats but may differ in a detail not shown here. Equal entries are not always repeated. This is part of a sample that, as a whole, favours compounds with a hit. Of some 83,000 tested, about 20% had one in any assay.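 A percent growth of 40 corresponds to 60% growth inhibition; 0 means no net growth; -100 means all cells died. Active threshold: below 10.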 Active and inactive are the calls of the source.

What all share (test): NCI-60 one-dose screen, 48 h (100 = growth as untreated, 0 = no growth, -100 = all killed)
One assay deals with T-47D breast. The settings on record: 10 µM unless noted.
In another assay the test system is BT-549 breast. The settings on record: 10 µM unless noted.
For a further assay, the system named is MDA-MB-435 melanoma. The settings on record: 10 µM unless noted.
In the next assay the test system is SW-620 colon. The settings on record: 10 µM unless noted.
Another assay concerns MCF7 breast. The settings on record: 10 µM.
A further assay relates to HCT-116 colon. The settings on record: 10 µM unless noted.
The next assay concerns HCC-2998 colon. The settings on record: 10 µM unless noted.
The subject of the next assay is KM12 colon. The settings on record: 10 µM unless noted.

As for `COc1cc(/C=C(/C)C[N+](=O)[O-])ccc1O`, the growth in the assay with T-47D breast is 56.7% (inactive); with BT-549 breast, 113% (inactive); in the assay on MDA-MB-435 melanoma, 105% (inactive); with SW-620 colon, 48.9% (inactive); in the assay with MCF7 breast it was 16.5% (inactive); with HCT-116 colon it was 82.7% (inactive). Moreover, the growth in the assay with HCC-2998 colon was 102% (inactive); in the assay on KM12 colon it was 96.5% (inactive).
With `Cc1ccc(N=C=C(c2ccccc2)c2ccccc2)cc1`, the growth is 85.7% (inactive) in the assay on T-47D breast; 91.9% (inactive) in the assay with BT-549 breast; 79.9% (inactive) with MDA-MB-435 melanoma; 35.8% (inactive) in the assay with SW-620 colon; 68.5% (inactive) in the assay with MCF7 breast; 15.9% (inactive) in the assay with HCT-116 colon. For the same molecule, the growth is 101% (inactive) with HCC-2998 colon and 95% (inactive) in the assay on KM12 colon.
On to `Cc1ccc(C(=Nc2ccccc2)N=P(c2ccccc2)(c2ccccc2)c2ccccc2)cc1`, for which the growth is -33.4% (active) in the assay with T-47D breast; -26.9% (active) in the assay on BT-549 breast; -76.4% (active) in the assay on MDA-MB-435 melanoma; -40.7% (active) with SW-620 colon; -39.7% (active) in the assay with MCF7 breast; -37.8% (active) in the assay on HCT-116 colon. Further, the growth with HCC-2998 colon was -71.6% (active); with KM12 colon, -70.9% (active).
`NC(=S)N/N=C/c1ccc(Cl)s1`: the growth in the assay with T-47D breast is 89.8% (inactive); in the assay with BT-549 breast, 112% (inactive); in the assay with MDA-MB-435 melanoma, 104% (inactive); with SW-620 colon, 105% (inactive); with MCF7 breast, 104% (inactive); in the assay with HCT-116 colon, 93.4% (inactive). The values for the growth in the assay with HCC-2998 colon and in the assay on KM12 colon were 111% (inactive) and 101% (inactive), respectively.
As to `Nc1ccc(SSc2ccc(N)cc2)cc1`, the growth in the assay on T-47D breast is 88.7% (inactive); in the assay on BT-549 breast it was 66.6% (inactive); in the assay with MDA-MB-435 melanoma it was 93.4% (inactive); with SW-620 colon, 95.1% (inactive); with MCF7 breast, 96.5% (inactive); in the assay with HCT-116 colon, 95.1% (inactive). Besides, the growth is 94.8% (inactive) in the assay on HCC-2998 colon and 86.1% (inactive) with KM12 colon.
As for `CN1c2ccccc2C(C)(C)C12C=Cc1cc(O)ccc1O2` (configuration not stated), the growth in the assay with T-47D breast is 40.2% (inactive); in the assay with BT-549 breast it was 33.2% (inactive); in the assay with MDA-MB-435 melanoma it was -66.4% (active); in the assay on SW-620 colon, 46.9% (inactive); in the assay on MCF7 breast, 5.47% (active); with HCT-116 colon, 67.9% (inactive). Moreover, the growth in the assay on HCC-2998 colon is 83.2% (inactive); in the assay on KM12 colon it was 18.7% (inactive).
Turning to `Cc1ccc(NS(=O)(=O)c2ccc(C)cc2)cc1`, the growth was 94.1% (inactive) and 83.7% (inactive) in the assay on T-47D breast; 117% (inactive) and 105% (inactive) with BT-549 breast; 108% (inactive) and 109% (inactive) with MDA-MB-435 melanoma; 104% (inactive) and 107% (inactive) in the assay with SW-620 colon; 88% (inactive) and 91.2% (inactive) in the assay on MCF7 breast; 102% (inactive) and 98.1% (inactive) with HCT-116 colon. The growth in the assay on HCC-2998 colon was 97.7% (inactive) and 97.8% (inactive); in the assay with KM12 colon, 91.2% (inactive) and 89.2% (inactive).
Turning to `NC1=CC(=O)c2ccccc2C1=O`, the growth is 98% (inactive) in the assay on T-47D breast; 92.1% (inactive) with BT-549 breast; 8.66% (active) with MDA-MB-435 melanoma; 107% (inactive) with SW-620 colon; 54.5% (inactive) with MCF7 breast; 80.8% (inactive) with HCT-116 colon. Further, the growth is 90.4% (inactive) in the assay with HCC-2998 colon and 79.3% (inactive) in the assay on KM12 colon.
Turning to `N#Cc1ccc([N+](=O)[O-])o1`, the growth is 85.1% (inactive) in the assay with T-47D breast; 101% (inactive) in the assay on BT-549 breast; 108% (inactive) in the assay with MDA-MB-435 melanoma; 106% (inactive) in the assay on SW-620 colon; 101% (inactive) in the assay on MCF7 breast; 92.6% (inactive) in the assay with HCT-116 colon. Moreover, the growth was 117% (inactive) in the assay on HCC-2998 colon and 102% (inactive) with KM12 colon.
On to `O=C1c2ccccc2C(=O)c2sc(Nc3ccc(Cl)cc3)nc21`, for which the growth is 29.2% (inactive) in the assay on T-47D breast; 75.9% (inactive) with BT-549 breast; -87.5% (active) with MDA-MB-435 melanoma; -40% (active) in the assay with SW-620 colon; -60.3% (active) with MCF7 breast; -36.6% (active) in the assay on HCT-116 colon. In addition, the growth with HCC-2998 colon was 57.6% (inactive); with KM12 colon it was 60.1% (inactive).
Regarding `CC(C)(C)c1ccc(O)c(C2CCCCC2)c1`, the growth in the assay with T-47D breast is 108% (inactive); with BT-549 breast, 127% (inactive); in the assay on MDA-MB-435 melanoma, 117% (inactive); in the assay with SW-620 colon it was 99.6% (inactive); in the assay on MCF7 breast, 101% (inactive); in the assay on HCT-116 colon, 95% (inactive). For the same molecule, the growth with HCC-2998 colon was 111% (inactive); with KM12 colon it was 91.1% (inactive).
`O=C(/C=C/c1cccc(Cl)c1)c1ccccc1`: the growth is 96.8% (inactive) and 88.3% (inactive) in the assay with T-47D breast; 98.4% (inactive) and 85.2% (inactive) with BT-549 breast; 88.1% (inactive) and 59.8% (inactive) with MDA-MB-435 melanoma; 52.8% (inactive) and 39.4% (inactive) in the assay on SW-620 colon; 31.4% (inactive) and 15.7% (inactive) in the assay with MCF7 breast; 12.3% (inactive) and -17.1% (active) in the assay on HCT-116 colon. For the same molecule, the growth with HCC-2998 colon was 92.5% (inactive); in the assay on KM12 colon, 63.2% (inactive) and 30.8% (inactive).
Turning to `CCC1OC(OC)C=CC1=O` (configuration not stated), the growth was 95.1% (inactive) with T-47D breast; 88.8% (inactive) in the assay with BT-549 breast; 98.6% (inactive) in the assay with MDA-MB-435 melanoma; 100% (inactive) with SW-620 colon; 89.9% (inactive) in the assay with MCF7 breast; 96.5% (inactive) in the assay with HCT-116 colon. Also, the growth is 122% (inactive) with HCC-2998 colon and 99.7% (inactive) with KM12 colon.
Turning to `NC(N)=N/N=C/c1ccc([N+](=O)[O-])o1`, the growth was 96.7% (inactive) in the assay on T-47D breast; 94.5% (inactive) in the assay on BT-549 breast; 115% (inactive) in the assay on MDA-MB-435 melanoma; 105% (inactive) in the assay on SW-620 colon; 72.4% (inactive) in the assay on MCF7 breast; 89% (inactive) with HCT-116 colon. The figures for the growth with HCC-2998 colon and with KM12 colon were 88% (inactive) and 82.3% (inactive), respectively.
